This note sets out measurements from PubChem BioAssay AID577 (University of Pittsburgh Molecular Library Screening Center, 2007).

The whole screen tested about 65,000 compounds, of which about 120 (0.18%) were called active. What follows is part of a selection rich in actives, with near analogues and random picks from the rest. Values without a mark were called inactive. No stated cut-off is given here; in the data, active means z-score below about -3; inactive means the rest.

Sequence of Genome polyprotein (West Nile virus) (P06935 1371-1501 limits assumed): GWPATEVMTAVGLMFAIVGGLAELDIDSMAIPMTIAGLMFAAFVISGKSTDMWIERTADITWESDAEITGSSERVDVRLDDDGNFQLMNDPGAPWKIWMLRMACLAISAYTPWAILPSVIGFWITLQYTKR
Sequence of Genome polyprotein (West Nile virus) (P06935 1502-1679 limits assumed): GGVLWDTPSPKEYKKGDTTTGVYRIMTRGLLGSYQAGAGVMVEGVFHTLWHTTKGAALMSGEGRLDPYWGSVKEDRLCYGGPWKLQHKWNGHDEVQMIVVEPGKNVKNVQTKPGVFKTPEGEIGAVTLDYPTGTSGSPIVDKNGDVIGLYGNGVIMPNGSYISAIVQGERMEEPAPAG

This experiment addresses Genome polyprotein (West Nile virus) (UniProt P06935). In words: West Nile NS2B-NS3 proteinase blockers – biochemical, fluorogenic substrate, primary screen (AID 577). Conditions: WNV NS2B-NS3 protease, fluorogenic substrate Ex360/Em465; stronger effect = lower value.
With `Cc1oc(CC(C)C)c(CN2CCCC2)c1C(=O)O`, the z-score is 0.09.

In the case of `Cc1ccc(C(C(=O)NC2CCCC2)N(Cc2ccco2)C(=O)CCC(=O)Nc2ccccn2)cc1` (stereo not drawn), the z-score was 0.98.

Take `O=C(O)C1OC(C(=O)O)C2C1C(F)(F)C2(F)F` (stereo not drawn): the z-score was 1.24.

For `Clc1ccc(Cc2nn3c(-c4ccncc4)nnc3s2)cc1`, the z-score is 0.04.

In the case of `Cc1ccc(-n2c(Cc3cccs3)nnc2SCC(=O)OC(C)C)cc1`, the z-score was -0.91.

Take `CC1CCN(c2nc3c(c(=O)[nH]c(=O)n3C)n2CCCc2ccccc2)CC1`: the z-score was -0.61.

In the case of `Clc1ccc(C=NC23CN4CN(CN(C4)C2)C3)cc1`, the z-score is 1.48.

As for `CCOC(=O)C1CCCN(C(=O)Cn2ncc3c(=O)oc4ccc(C)cc4c32)C1` (stereo not drawn), the z-score was -0.8.

With `Cc1ccc(NC(=O)C2CC(c3ccc(F)cc3)=NO2)cc1` (stereo not drawn), the z-score was -0.46.

As to `O=C(CNC(=O)c1ccc(Cl)cc1Cl)NCC(=O)Nc1ccccc1N1CCOCC1`, the z-score is -1.5.

With `CCN(CC)C(=O)CSc1nnc(-c2cnccn2)n1-c1ccc(C)cc1`, the z-score was 0.78.

Regarding `Cc1ccccc1-c1nc(CS(=O)(=O)CC(=O)N2CCc3ccccc3C2)c(C)o1`, the z-score is -0.21.

Regarding `CCCCN(CC)C(=O)CN(C)S(=O)(=O)c1cccc2nsnc12`, the z-score was 1.67.

Consider `O=C(Nc1cccc(Cl)c1)OCc1ccccn1`, for which the z-score is 0.46.

For the molecule `CCCCOC(=O)NCN1C(=O)C2C3C=CC(C3)C2C1=O` (stereo not drawn), the z-score is 0.28.

With `Cc1cccc(N2CC(C)Cn3c2nc2c3c(=O)n(CC(=O)OCc3ccccc3)c(=O)n2C)c1` (stereo not drawn), the z-score was -0.58.

`O=C1CC(Cc2ccccc2)C(=O)N1c1ccc(Cl)cn1` (stereo not drawn): the z-score was -1.5.

Consider `COc1ccc(C(=O)c2oc3ccc(Br)cc3c2NC(C)=O)cc1`, for which the z-score is -3 (active).

As for `C=CCOc1ccc(/C=N/n2cncn2)cc1OC`, the z-score was 1.7.

Regarding `CCn1cc(C(=O)NC2CCCCCC2)c(=O)c2cc(S(=O)(=O)N3CCCCC3)ccc21`, the z-score was -1.17.

For the molecule `COC(=O)c1oc2ccc(Br)cc2c1NC(C)=O`, the z-score is 0.25.

Take `O=C(NCc1cccnc1)c1ccc(CS(=O)(=O)c2ccc(Br)cc2)o1`: the z-score was -0.48.

As for `CCOC(=O)c1ccc(Nc2cc(C)nc3nc(C)nn23)cc1`, the z-score is -0.96.

In the case of `O=c1c2c(nc3n1CCCCC3)sc1c(O)cccc12`, the z-score was -0.99.

For `CCCCn1c(CCCNC(=O)CC)nc2ccccc21`, the z-score is 0.2.

Regarding `CC1Cc2ccccc2N1C(=O)CSc1nc2ccccc2o1` (stereo not drawn), the z-score is -0.42.

For `O=C(NCc1ccco1)C1CCCN(S(=O)(=O)c2cnc[nH]2)C1` (stereo not drawn), the z-score was 0.15.

In the case of `CC(=O)N1CC2(C)CN(C(C)=O)CC(C)(C1)C2=O`, the z-score was -0.17.

As to `O=C(O)C1CCN1C1CCCCC1` (stereo not drawn), the z-score was -0.3.

Turning to `CCOC(=O)N1CCN(C(=O)CN(C2CCCCC2)S(C)(=O)=O)CC1`, the z-score was -1.44.

Regarding `CCN(CC(=O)NC(C)C)C(=O)CCNC(=O)c1ccc(Cl)cc1`, the z-score was -3.81 (active).

In the case of `CCCCc1nc2ccccc2c(NC(=O)CN2CCN(C)CC2)c1CCC`, the z-score is -1.27.

In the case of `O=C(COc1ccc(Cl)cc1)Nc1ccccc1CO`, the z-score was 1.62.

With `O=C(Nc1ccon1)c1sc2ccccc2c1Cl`, the z-score is 1.15.

In the case of `CC(=NCc1ccco1)C1=C(O)c2ccccc2C1=O`, the z-score is 0.81.

As to `CC(=O)N1CCN(C(=O)c2cccc(S(=O)(=O)Nc3ccc(C)cc3)c2)CC1`, the z-score is -4.83 (active).

As to `CCOC(=O)c1cnc(-n2nc(C)cc2C)nc1-n1nc(C)cc1C`, the z-score was 0.5.

As for `CC(=O)N1CSCC1C(=O)O` (stereo not drawn), the z-score is -5.15 (active).

As for `C=CCn1c(COc2cccc3cccnc23)nnc1SCC(=O)OC`, the z-score was -1.04.

For the molecule `Cc1cc(N2CCCC2=O)cc(C)c1S(N)(=O)=O`, the z-score is 0.56.

For `O=C(CCCN1C(=O)CSc2ncccc21)N1CCN(c2cccc(C(F)(F)F)c2)CC1`, the z-score is 0.85.

For the molecule `O.O.O.O=S(=O)([O-])OC[C@H]1O[C@@H](O[C@]2(COS(=O)(=O)[O-])O[C@H](OS(=O)(=O)[O-])[C@@H](OS(=O)(=O)[O-])[C@@H]2OS(=O)(=O)[O-])[C@H](OS(=O)(=O)[O-])[C@@H](OS(=O)(=O)[O-])[C@@H]1OS(=O)(=O)[O-].[Al]`, the z-score was -0.72.

Regarding `Cc1cc(NC(=O)CCC(=O)N(c2cccc(F)c2)C(C(=O)NC2CCCC2)c2ccncc2)no1` (stereo not drawn), the z-score is 1.41.

With `CC(C)Cn1c(CN(Cc2ccccc2)Cc2ccccc2)nc2c1c(=O)n(C)c(=O)n2C`, the z-score was 0.14.

For the molecule `CC(C)CNS(=O)(=O)c1ccc(OCC(=O)Nc2ccc3c(c2)OCO3)c(Cl)c1`, the z-score was 0.53.

`CCC(=O)N1CCN=C1SCc1ccc(F)cc1`: the z-score was 0.56.

Regarding `O=C(Nc1ccc2c(c1)OCO2)C1CC(c2c(F)cccc2Cl)=NO1` (stereo not drawn), the z-score was 1.16.

As to `Cc1ccc(CNC(=O)CCCNC(=O)c2ccc(Cl)cc2)n1C`, the z-score was 0.2.

In the case of `CCOCC(=O)NCc1ccc2c(c1)cc(C)n2C`, the z-score is -0.69.

For `c1ccc(-c2cn3cccnc3n2)cc1`, the z-score is 1.38.

Consider `Cn1c(=NC(=O)c2cnccn2)sc2ccccc21`, for which the z-score was -1.53.

For the molecule `COc1ccc(CC(NC(C)=O)C(=O)NC2CCN(C(=O)Nc3ccc(C#N)cc3)CC2)cc1OC` (stereo not drawn), the z-score was -0.8.

Regarding `O=C(Cn1cnc2c(nnn2-c2ccccc2)c1=O)N1CCC(Cc2ccccc2)CC1`, the z-score is 2.2.

As for `CCCOc1ccc(NC(=O)C2CCCNC2=O)cc1` (stereo not drawn), the z-score was 0.11.

For the molecule `CCOC(=O)c1sc(NC(=O)C(CC)Sc2nccn2C)nc1C` (stereo not drawn), the z-score was 0.77.

With `NS(=O)(=O)c1cc2c(cc1Cl)NC(C(Cl)Cl)NS2(=O)=O` (stereo not drawn), the z-score was 1.86.

As for `CC(C)(C)c1ccc(C(=O)NCCC(=O)NCc2ccco2)cc1`, the z-score was 0.25.

For `Brc1cnc(N2CCCC2)nc1N1CCCCC1`, the z-score is -0.6.

Turning to `CCOc1ccccc1NC(=O)CCc1ccc(C)o1`, the z-score was -0.55.

Take `Cc1noc(C)c1S(=O)(=O)NCCc1ccc(S(N)(=O)=O)cc1`: the z-score is -0.09.

As for `COc1ccc2oc(C)c(NC(C)=O)c2c1`, the z-score is -0.59.

For `O=C1Nc2ccccc2C12Nc1ccccc1S2` (stereo not drawn), the z-score is -0.84.

As to `CCCC(=O)Nc1cccc(-c2cn3ccsc3n2)c1`, the z-score was -1.1.

As for `CSCCC(NC(=O)C1CCC(C)CC1)C(=O)NCc1ccco1` (stereo not drawn), the z-score is 0.29.

Consider `Cc1nn(Cc2ccccc2)c(Cl)c1C(=O)OC1CCOC1=O` (stereo not drawn), for which the z-score was 0.09.

`Cc1ccc(S(=O)(=O)n2nc(OC(=O)C(C)(C)C)cc2N)cc1`: the z-score is 0.18.

Take `O=C(Cn1c(-c2ccccn2)nc2ccccc21)NCCN1CCOCC1`: the z-score is 0.41.

Consider `CCCN(CCC)CCNC(=O)c1cc2c(C)nc3ccccc3c2o1`, for which the z-score is 0.99.

`c1ccc(-c2cc(-c3nnc4sc(-c5ccccn5)nn34)[nH]n2)cc1`: the z-score was -1.41.

Regarding `O=C(c1ccco1)N(Cc1nc2ccccc2c(=O)[nH]1)C1CCCC1`, the z-score is -1.19.

As for `CC(=O)c1ccc(NC(=O)N[C@@H](Cc2ccccc2)C(=O)O)cc1`, the z-score is 1.38.

Consider `O=C(CSC1=Nc2ccccc2C2=NC(c3ccccc3)C(=O)N12)NCC1CCCO1` (stereo not drawn), for which the z-score was -0.94.

In the case of `CCOC(=O)N1CCN(C(=O)c2ccc(S(=O)(=O)c3ccc(C)cc3)c(NC(C)=O)c2)CC1`, the z-score is 0.25.

`Cc1cc2cc(CN(Cc3cccs3)Cc3nnnn3CC3CCCO3)c(=O)[nH]c2cc1C` (stereo not drawn): the z-score was -0.04.

Regarding `Cn1c(=O)c2c(ncn2CC(=O)N2CCN(c3ccccc3)CC2)n(C)c1=O`, the z-score was 0.25.

`O=C(Nc1ccccc1N1CCCCC1)c1cccc(F)c1`: the z-score was 0.74.

Take `Cn1c(NC(=O)c2ccco2)c(-c2ccccc2Cl)c(=O)c2ccccc21`: the z-score was -0.04.

As for `COc1ccccc1CNC(=O)CCn1c(=O)sc2ccccc21`, the z-score is 0.34.

Regarding `COc1ccc(CCNC(=O)CSc2nnc(-c3cccc(F)c3)o2)cc1OC`, the z-score was 0.62.

Regarding `COc1ccc(CC(=O)Nc2ccc(-c3nnc(-c4ccc(C)cc4)o3)cc2)cc1`, the z-score was 0.17.

As for `CCCn1c(=O)c2[nH]c(C3CCCC3)nc2n(CCC)c1=O`, the z-score was 0.05.

With `CCOC(=O)c1sc(=S)n2c1[nH]c(=O)c1ccc(C(=O)OC)cc12`, the z-score was 0.38.

Regarding `CCOc1ccccc1Nc1nnc(SCC(=O)Nc2cc(C)on2)s1`, the z-score was -1.46.

For `CCn1c(SCCC(C)C)nnc1-c1c[nH]c2ccccc12`, the z-score was -0.65.

In the case of `COc1cc2c(cc1NC(=O)CN1CCN(S(=O)(=O)c3ccc(F)cc3)CC1)oc1ccccc12`, the z-score is -0.05.

In the case of `Nc1cc(OC(=O)c2ccccc2Br)nn1S(=O)(=O)c1ccccc1`, the z-score is -6.2 (active).

On to `COc1ccc(-c2ccc(Nc3ccc(S(=O)(=O)N4CCCC4)cc3)nn2)cc1OC`, for which the z-score was -0.56.

As for `O=C(COc1ncnc2ccccc12)NC(=O)NCc1ccccc1`, the z-score is 0.88.

As to `COc1ccc(NC(=O)Nc2cccc3cccnc23)cc1`, the z-score is -0.61.

Consider `COCCCN(C(=O)Cn1ncc2c(=O)oc3ccc(C)cc3c21)C(C)c1ccncc1` (stereo not drawn), for which the z-score is -0.67.

With `O=C(c1cccc(S(=O)(=O)N2CCOCC2)c1)N1CCOCC1`, the z-score was -0.56.

Regarding `O=C(NCc1ccco1)c1ccc(CS(=O)(=O)Cc2ccc(F)cc2)o1`, the z-score was -0.19.

In the case of `COC(=O)c1ccccc1NC(=O)CSc1ccccn1`, the z-score was -0.33.

With `CN1CCN(C(=O)c2ccc(NS(=O)(=O)c3ccccc3)cc2)CC1`, the z-score is 0.73.

`COC(=O)C1=C(C)NC2=C(C(=O)c3ccccc32)C1c1ccc(-c2ccc(C(=O)O)cc2)o1` (stereo not drawn): the z-score is 0.76.

In the case of `CC(C)c1ccc(NS(=O)(=O)c2cn(C)c(=O)n(C)c2=O)cc1`, the z-score is -1.04.

For the molecule `COc1ccc2c(Cl)c(-c3nnco3)sc2c1`, the z-score was -0.13.

Take `CCC(C(=O)N1CCOCC1)n1c(C(=O)OC)cc2occc21` (stereo not drawn): the z-score was -1.12.
